20 compounds from PubChem BioAssay can be followed below.

What is called inhibition is the change of the read-out against control, counted positive when it falls.

Assay [1] is described as follows: antimalarial activity against Dd2 strain (AID 2302;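 active means growth inhibition above 50% at the single 2 µM test dose, taken to imply half-maximal potency below 2 µM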;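 further: 0% = DMSO untreated growth and 100% = chloroquine plus artemisinin killed control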). Particulars: P. falciparum Dd2 in RBCs, LDH growth readout, 72 h; at 2 µM; stronger effect = higher value.
Assay [2] is described as follows: human hepatoma cell viability loss – ATP luminescence, cytotoxicity control for P. falciparum antimalarial project, primary screen (AID 2303;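 active means inhibition above 50%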;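 further: 0% = DMSO wells and 100% = digitonin-killed cells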). Particulars: HepG2 viability, 24-48 h, at 10 µM, stronger effect = higher value.
For assay [3], the target named is L-lactate dehydrogenase (Plasmodium falciparum (isolate CDC / Honduras)) (UniProt Q27743). The assay can be described thus: PfLDH activity inhibition – cell lysate, 3D7 strain, counter-screen for P. falciparum growth inhibition project (AID 2304).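 Further: 0% = vehicle and 100% = reference inhibitor.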 Particulars: P. falciparum 3D7 crude extract, LDH APAD/NBT absorbance; at 2 µM; stronger effect = higher value.
Chain of L-lactate dehydrogenase (Plasmodium falciparum (isolate CDC / Honduras)) (Q27743 whole entry, looked up): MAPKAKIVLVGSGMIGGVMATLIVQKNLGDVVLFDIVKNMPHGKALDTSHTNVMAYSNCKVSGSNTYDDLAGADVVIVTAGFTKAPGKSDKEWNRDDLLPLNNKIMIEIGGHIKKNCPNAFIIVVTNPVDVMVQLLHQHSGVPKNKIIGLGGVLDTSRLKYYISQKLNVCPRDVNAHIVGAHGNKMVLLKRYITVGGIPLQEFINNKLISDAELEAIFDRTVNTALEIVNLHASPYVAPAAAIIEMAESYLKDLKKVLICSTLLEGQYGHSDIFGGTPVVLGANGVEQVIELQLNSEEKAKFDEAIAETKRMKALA
A short description of assay [4]: inhibition of 3D7 malaria parasite growth – strain 3D7 (AID 2306).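 Further: 0% = DMSO wells and 100% = chloroquine plus artemisinin control wells.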 Particulars: P. falciparum 3D7 erythrocytic growth, LDH absorbance, 72 h; at 2 µM; stronger effect = higher value.
The target of assay [5] is Calcium-dependent protein kinase 1 (Plasmodium falciparum (isolate 3D7)) (UniProt P62344). The assay can be described thus: PfCDPK1 kinase inhibitors, biochemical, TCAMS library (AID 1159585; cut-off not given, nearly all actives have IC50 up to about 0.98 µM;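 further: inhibitors leave more ATP so luminescence rises with inhibition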). The conditions noted are these: recombinant PfCDPK1, Kinase-Glo ATP depletion luminescence. (In Kinase-Glo more light means more ATP remaining.)
Chain of Calcium-dependent protein kinase 1 (Plasmodium falciparum (isolate 3D7)) (P62344 whole entry, looked up): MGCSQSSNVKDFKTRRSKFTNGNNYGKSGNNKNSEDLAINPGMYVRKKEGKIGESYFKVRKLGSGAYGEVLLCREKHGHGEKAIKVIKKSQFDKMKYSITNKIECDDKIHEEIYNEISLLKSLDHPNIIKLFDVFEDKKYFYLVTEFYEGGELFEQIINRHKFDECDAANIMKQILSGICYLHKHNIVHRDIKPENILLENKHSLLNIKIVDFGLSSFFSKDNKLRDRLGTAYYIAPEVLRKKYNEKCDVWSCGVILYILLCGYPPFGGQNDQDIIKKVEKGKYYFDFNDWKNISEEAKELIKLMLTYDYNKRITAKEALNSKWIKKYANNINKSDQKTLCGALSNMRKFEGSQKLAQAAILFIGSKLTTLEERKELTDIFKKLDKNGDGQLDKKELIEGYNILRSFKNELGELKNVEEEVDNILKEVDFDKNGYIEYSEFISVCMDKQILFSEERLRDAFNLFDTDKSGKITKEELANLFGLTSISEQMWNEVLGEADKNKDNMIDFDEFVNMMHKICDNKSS
In assay [6] the target is Plasmodium falciparum protein kinase 6 (PK6, PF3D7_1337100) (UniProt Q8IDW1). Put plainly: PfPK6 kinase inhibitors, biochemical, TCAMS library (AID 1159586). Particulars: recombinant PfPK6, Kinase-Glo ATP depletion luminescence.
Chain of Plasmodium falciparum protein kinase 6 (PK6, PF3D7_1337100) (Q8IDW1 1-305): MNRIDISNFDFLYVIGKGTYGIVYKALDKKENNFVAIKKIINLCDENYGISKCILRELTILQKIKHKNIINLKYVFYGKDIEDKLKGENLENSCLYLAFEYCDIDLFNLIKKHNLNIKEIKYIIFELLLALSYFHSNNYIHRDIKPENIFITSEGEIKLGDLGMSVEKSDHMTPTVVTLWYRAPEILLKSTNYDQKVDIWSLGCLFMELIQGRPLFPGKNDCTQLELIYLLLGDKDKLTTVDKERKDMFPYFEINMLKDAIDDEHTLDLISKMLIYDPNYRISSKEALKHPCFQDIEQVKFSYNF
In assay [7] the target is Protein kinase 7 (PK7), Plasmodium falciparum 3D7 (PF3D7_0213400) (UniProt Q7YTF7). Put plainly: inhibition of Plasmodium PK7 catalytic activity – biochemical, TCAMS antimalarial set, Kinase-Glo luminescence (AID 1159587). The conditions noted are these: recombinant PfPK7, Kinase-Glo ATP depletion luminescence.
Chain of Protein kinase 7 (PK7), Plasmodium falciparum 3D7 (PF3D7_0213400) (Q7YTF7 1-343): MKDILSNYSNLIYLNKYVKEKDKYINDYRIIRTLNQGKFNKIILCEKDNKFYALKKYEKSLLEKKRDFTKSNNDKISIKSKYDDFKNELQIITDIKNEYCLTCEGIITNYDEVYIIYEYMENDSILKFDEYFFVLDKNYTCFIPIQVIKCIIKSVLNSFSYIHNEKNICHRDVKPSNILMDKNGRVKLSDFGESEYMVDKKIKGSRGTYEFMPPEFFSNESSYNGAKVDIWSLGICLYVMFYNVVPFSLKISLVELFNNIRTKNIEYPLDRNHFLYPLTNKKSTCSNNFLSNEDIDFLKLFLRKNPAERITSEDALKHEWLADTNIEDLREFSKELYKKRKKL
Assay [8] addresses Calcium-dependent protein kinase 4 (Plasmodium falciparum (isolate 3D7)) (UniProt Q8IBS5). Put plainly: PfCDPK4 kinase inhibitors, biochemical, TCAMS library (AID 1159588; cut-off not given, nearly all actives have IC50 up to about 0.91 µM). The conditions noted are these: recombinant PfCDPK4, Kinase-Glo ATP depletion luminescence.

Each structure is given as a SMILES string. Values without a mark were called inactive. For some of these results: Results with a measured potency or affinity are listed apart. Calls of active or inactive are those of the source. Unless noted, how the calls were made is not given here.

Chain of Calcium-dependent protein kinase 4 (Plasmodium falciparum (isolate 3D7)) (Q8IBS5 whole entry, looked up): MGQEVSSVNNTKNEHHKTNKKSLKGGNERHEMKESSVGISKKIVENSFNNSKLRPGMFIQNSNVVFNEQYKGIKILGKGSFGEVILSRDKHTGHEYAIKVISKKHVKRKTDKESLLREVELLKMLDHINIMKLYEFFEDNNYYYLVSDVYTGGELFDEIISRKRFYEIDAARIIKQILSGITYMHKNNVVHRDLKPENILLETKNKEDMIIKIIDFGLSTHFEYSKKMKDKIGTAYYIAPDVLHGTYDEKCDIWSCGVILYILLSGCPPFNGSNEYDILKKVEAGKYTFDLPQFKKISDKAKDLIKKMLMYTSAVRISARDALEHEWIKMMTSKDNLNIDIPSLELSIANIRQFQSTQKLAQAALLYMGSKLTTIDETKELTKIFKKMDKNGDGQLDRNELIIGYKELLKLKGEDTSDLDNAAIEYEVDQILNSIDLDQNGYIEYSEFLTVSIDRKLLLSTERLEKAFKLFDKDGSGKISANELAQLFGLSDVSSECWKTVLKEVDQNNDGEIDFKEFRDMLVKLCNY

`COc1ccc2c(c1)Nc1ccc(Cl)cc1C2N` (stereo not given): the growth inhibition in assay [1] was 99% (active); in assay [4] it was 101% (active). The results for the inhibition in assay [2] and in assay [3] were 16% and 3%, respectively. The outcome in assay [5], in assay [6], in assay [7] and in assay [8] was inactive.

With `Cn1nc(-c2cccc(CNCCc3cccs3)c2)c2cnc(NC3CCCC3)nc21`, the growth inhibition in assay [1] was -1%; in assay [4] it was 97% (active). In addition, the inhibition in assay [2] was 8%; in assay [3] it was -1%. The outcome in assay [5], in assay [6], in assay [7] and in assay [8] was inactive.

In the case of `Cc1cc2ncc(C(N)=O)c(Nc3ccc(N4CCOCC4)cc3)c2cc1S(C)(=O)=O`, the growth inhibition in assay [1] is 96% (active); in assay [4], 100% (active). Besides, the inhibition in assay [2] was -10%; in assay [3] it was -5%. Besides, the result in assay [5], in assay [6], in assay [7] and in assay [8] was inactive.

As to `Cc1cc2nc(-c3cc(Br)ccc3O)c(-c3cc(Br)ccc3O)nc2cc1C`, the values for the growth inhibition in assay [1] and in assay [4] were 12% and 96% (active), respectively. In addition, the results for the inhibition in assay [2] and in assay [3] were 2% and -1%, respectively. The outcome in assay [5], in assay [6], in assay [7] and in assay [8] was inactive.

For the compound `Clc1ccc(-c2ccc(CNCCCN3CCCC3)cc2)cc1`, the growth inhibition in assay [1] was 21%; in assay [4], 91% (active). The values for the inhibition in assay [2] and in assay [3] were 47% and -5%, respectively. Further, the outcome in assay [5], in assay [6], in assay [7] and in assay [8] was inactive.

As for `CN1CCC(NCc2cccc(-c3ccc(S(=O)(=O)NCCN4CCCC4)c(F)c3)c2)CC1`, the results for the growth inhibition in assay [1] and in assay [4] were -4% and 91% (active), respectively. Also, the inhibition was 14% in assay [2] and 2% in assay [3]. Besides, the result in assay [5], in assay [6], in assay [7] and in assay [8] was inactive.

With `FC(F)(F)c1ccc2nc(-c3ccc(-c4cccc(CNCC5CCCO5)c4)s3)[nH]c2c1` (stereo not given), the growth inhibition in assay [1] and in assay [4] was 99% (active) each time. In addition, the inhibition in assay [2] was 37%; in assay [3], -7%. Further, the outcome in assay [5], in assay [6], in assay [7] and in assay [8] was inactive.

`O=C(/C=C/c1ccc(Cl)c(Cl)c1)NCCCCCN1CCC(c2c[nH]c3ccccc23)CC1`: the values for the growth inhibition in assay [1] and in assay [4] were 7% and 99% (active), respectively. The figures for the inhibition in assay [2] and in assay [3] were 33% and -2%, respectively. Moreover, the outcome in assay [5], in assay [6], in assay [7] and in assay [8] was inactive.

With `Cc1nc(-c2cccc3c(NC(=O)Nc4ccc5nccc(N6CCN(C)CC6)c5c4)cccc23)no1`, the growth inhibition is 84% (active) in assay [1] and 100% (active) in assay [4]. In addition, the inhibition in assay [2] is -4%; in assay [3], -2%. Moreover, the outcome in assay [5], in assay [6], in assay [7] and in assay [8] was inactive.

Take `FC(F)(F)c1cccc(Nc2nc3ccccc3nc2Nc2cccc(C(F)(F)F)c2)c1`: the growth inhibition is 100% (active) in assay [1] and 101% (active) in assay [4]. Besides, the inhibition in assay [2] is 45%; in assay [3] it was 2%. Also, the result in assay [5], in assay [6], in assay [7] and in assay [8] was inactive.

On to `COc1ccc2nccc([C@@H](O)CN3CCC(NCc4ccc5sc(=O)[nH]c5c4)CC3)c2c1`, for which the growth inhibition in assay [1] is -3%; in assay [4], 98% (active). Moreover, the inhibition in assay [2] was 1%; in assay [3], -3%. Further, the outcome in assay [5], in assay [6], in assay [7] and in assay [8] was inactive.

`CC(=O)c1ccc(-n2ccnc2)cc1`: the figures for the growth inhibition in assay [1] and in assay [4] were -1% and 92% (active), respectively. Besides, the inhibition in assay [2] is -4%; in assay [3] it was -3%. The result in assay [5], in assay [6], in assay [7] and in assay [8] was inactive.

In the case of `OCCNc1nc(Nc2cccc(O)c2)nc2ccccc12`, the growth inhibition in assay [1] was 55% (active); in assay [4], 96% (active). Further, the inhibition in assay [2] and in assay [3] was 3% in each case. Further, the outcome in assay [5], in assay [6], in assay [7] and in assay [8] was inactive.

As to `Fc1cccc(Cl)c1-c1nc(NCCC(c2ccccc2)c2ccccc2)no1`, the results for the growth inhibition in assay [1] and in assay [4] were 87% (active) and 99% (active), respectively. Moreover, the values for the inhibition in assay [2] and in assay [3] were 4% and -3%, respectively. Further, the result in assay [5], in assay [6], in assay [7] and in assay [8] was inactive.

As for `COc1c(OC)c(OC)c2ccccc2c1CNCCCCCCNCc1c(OC)c(OC)c(OC)c2ccccc12`, the growth inhibition is 71% (active) in assay [1] and 100% (active) in assay [4]. Moreover, the inhibition is 99% (active) in assay [2] and 3% in assay [3]. Moreover, the outcome in assay [5], in assay [6], in assay [7] and in assay [8] was inactive.

As for `Cn1cncc1C(=O)Nc1cccc(-c2ccc(-c3nc4ccc(F)cc4[nH]3)s2)c1`, the growth inhibition in assay [1] was 27%; in assay [4], 99% (active). Besides, the inhibition in assay [2] was -9%; in assay [3], 1%. Also, the outcome in assay [5], in assay [6], in assay [7] and in assay [8] was inactive.

As for `CCCn1c(Sc2ccc(C#N)c([N+](=O)[O-])c2)nnc1-c1ccc(N(C)C)cc1`, the figures for the growth inhibition in assay [1] and in assay [4] were 98% (active) and 97% (active), respectively. For the same compound, the inhibition in assay [2] is 18%; in assay [3], 7%. The outcome in assay [5], in assay [6], in assay [7] and in assay [8] was inactive.

Take `COc1ccc(CNC2CCN(c3ccc(NC(=O)c4cccc(Cl)c4)cc3)CC2)cc1OC`: the values for the growth inhibition in assay [1] and in assay [4] were 13% and 96% (active), respectively. The inhibition in assay [2] was 26%; in assay [3] it was 6%. Besides, the result in assay [5], in assay [6], in assay [7] and in assay [8] was inactive.

On to `O=S(=O)(Nc1ccc2nccc(N3CCNCC3)c2c1)c1ccc2oc3ccccc3c2c1`, for which the growth inhibition in assay [1] was 2%; in assay [4], 101% (active). Besides, the results for the inhibition in assay [2] and in assay [3] were 16% and -5%, respectively. The result in assay [5], in assay [6], in assay [7] and in assay [8] was inactive.

Regarding `Clc1ccc(-c2nc3ccc(-c4ccc5nc(-c6ccc(Cl)cc6)[nH]c5c4)cc3[nH]2)cc1`, the figures for the growth inhibition in assay [1] and in assay [4] were 99% (active) and 101% (active), respectively. Further, the figures for the inhibition in assay [2] and in assay [3] were 59% (active) and -5%, respectively. For the same compound, the outcome in assay [5], in assay [6], in assay [7] and in assay [8] was inactive.
